Test results from article PMC4081100, “A DNA-binding-site landscape and regulatory network analysis for NAC transcription factors in Arabidopsis thaliana”.

How the values were obtained:
Test in all cases: universal protein binding microarray (PBM); transcription factors of Arabidopsis thaliana; high values mean tight binding
Conditions in all cases: protein: recombinant; tags: GST; chain copies: 2; dsDNA, one strand shown
GST-ANAC092(1-176) = target: T1, GST-ANAC092(1-176) (Arabidopsis thaliana, UniProt Q9FKA0 1-176)
T1 sequence: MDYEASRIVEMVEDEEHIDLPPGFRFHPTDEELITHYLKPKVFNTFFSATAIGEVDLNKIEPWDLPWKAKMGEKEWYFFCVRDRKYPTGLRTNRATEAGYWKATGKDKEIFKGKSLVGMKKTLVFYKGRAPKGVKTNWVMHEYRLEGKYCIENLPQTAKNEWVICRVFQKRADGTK
Outline: (§1)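 GST-tagged NAC-domain, full-length or DNA-binding-domain proteins were induced in cells, with zinc acetate added for zinc-finger proteins. They were purified on glutathione–Sepharose 4B and quantified by A280 or anti-GST western blot. Each was applied at 200 to 500 nM final, in duplicate, to custom all-10-mer Agilent 4 × 180K arrays made double-stranded by primer extension, with gapped and ungapped 8-mers scored. Binding is the normalised enrichment score (E-score).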

GST-NTL6(1-168) = GST-NTL6(1-168) (Arabidopsis thaliana, UniProt Q9SCK6 1-168)
Chain of GST-NTL6(1-168) (Q9SCK6 1-168): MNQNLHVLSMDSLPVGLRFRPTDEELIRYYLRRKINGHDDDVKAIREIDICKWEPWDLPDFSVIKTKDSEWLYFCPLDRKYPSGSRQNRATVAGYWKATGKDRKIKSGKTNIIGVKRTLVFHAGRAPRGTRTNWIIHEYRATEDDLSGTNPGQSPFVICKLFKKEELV
Outline: as §1

GST-ANAC019 NAC domain = target: T2, GST-ANAC019 NAC domain (Arabidopsis thaliana, UniProt Q9C932 14-162)
T2 sequence: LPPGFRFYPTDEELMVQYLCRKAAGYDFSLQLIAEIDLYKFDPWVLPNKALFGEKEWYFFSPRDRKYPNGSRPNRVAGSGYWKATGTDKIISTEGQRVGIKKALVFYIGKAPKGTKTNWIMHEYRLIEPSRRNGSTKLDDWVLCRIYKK
Outline: as §1

GST-ANAC055(1-171) = target: T3, GST-ANAC055(1-171) (Arabidopsis thaliana, UniProt Q9LDY8 1-171)
T3 sequence: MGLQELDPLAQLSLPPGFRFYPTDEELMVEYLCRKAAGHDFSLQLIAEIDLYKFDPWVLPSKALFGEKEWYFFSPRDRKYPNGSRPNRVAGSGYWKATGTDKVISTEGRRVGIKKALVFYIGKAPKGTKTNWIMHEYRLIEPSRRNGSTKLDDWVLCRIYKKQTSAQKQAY
Outline: as §1

GST-ATAF1 NAC domain = target: T4, GST-ATAF1 NAC domain (Arabidopsis thaliana, UniProt Q39013 7-158)
T4 sequence: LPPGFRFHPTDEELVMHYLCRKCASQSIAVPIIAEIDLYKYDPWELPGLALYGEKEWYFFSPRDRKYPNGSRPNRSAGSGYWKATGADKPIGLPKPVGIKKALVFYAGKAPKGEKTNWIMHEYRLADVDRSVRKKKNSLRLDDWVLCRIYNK
Outline: as §1

[1] = target: T5, GST-ANAC092(1-285) full length (Arabidopsis thaliana, UniProt Q9FKA0 1-285)
T5 sequence: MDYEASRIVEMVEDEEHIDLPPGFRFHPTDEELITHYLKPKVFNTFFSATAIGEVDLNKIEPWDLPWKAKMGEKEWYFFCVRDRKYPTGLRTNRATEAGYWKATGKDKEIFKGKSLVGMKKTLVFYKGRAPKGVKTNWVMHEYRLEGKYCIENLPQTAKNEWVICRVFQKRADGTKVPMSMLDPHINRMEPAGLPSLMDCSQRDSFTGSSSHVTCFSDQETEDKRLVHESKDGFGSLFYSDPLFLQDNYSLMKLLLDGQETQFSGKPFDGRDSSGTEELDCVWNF
Outline: as §1

GST-NAP(1-166) = target: T6, GST-NAP(1-166) (Arabidopsis thaliana, UniProt O49255 1-166)
T6 sequence: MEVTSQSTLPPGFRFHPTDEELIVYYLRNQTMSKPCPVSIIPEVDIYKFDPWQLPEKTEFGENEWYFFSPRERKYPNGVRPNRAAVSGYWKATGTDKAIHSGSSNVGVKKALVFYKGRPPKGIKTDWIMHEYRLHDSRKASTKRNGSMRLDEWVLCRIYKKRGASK
Outline: as §1

GST-NST2(1-184) = target: T7, GST-NST2(1-184) (Arabidopsis thaliana, UniProt Q9M274 1-184)
T7 sequence: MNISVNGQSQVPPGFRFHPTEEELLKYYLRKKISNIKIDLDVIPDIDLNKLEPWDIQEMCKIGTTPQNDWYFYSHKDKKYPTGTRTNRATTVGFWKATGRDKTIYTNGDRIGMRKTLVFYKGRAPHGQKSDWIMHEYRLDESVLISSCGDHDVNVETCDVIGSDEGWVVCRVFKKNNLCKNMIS
Outline: as §1

GST-NTL8 NAC domain = target: T8, GST-NTL8 NAC domain (Arabidopsis thaliana, UniProt Q9XIN7 14-156)
T8 sequence: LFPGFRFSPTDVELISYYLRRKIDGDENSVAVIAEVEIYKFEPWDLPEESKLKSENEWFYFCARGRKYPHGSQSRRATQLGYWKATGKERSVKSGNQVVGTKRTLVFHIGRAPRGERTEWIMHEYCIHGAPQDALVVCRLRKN
Outline: as §1

GST-SND1(1-203) = target: T9, GST-SND1(1-203) (Arabidopsis thaliana, UniProt Q9LPI7 1-203)
T9 sequence: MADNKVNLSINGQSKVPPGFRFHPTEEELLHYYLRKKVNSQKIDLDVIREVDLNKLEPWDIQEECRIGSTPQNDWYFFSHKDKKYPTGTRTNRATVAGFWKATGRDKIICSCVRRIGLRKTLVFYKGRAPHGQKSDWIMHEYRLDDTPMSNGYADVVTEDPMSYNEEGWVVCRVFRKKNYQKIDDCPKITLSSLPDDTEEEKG
Outline: as §1

GST-VND3 NAC domain = target: T10, GST-VND3 NAC domain (Arabidopsis thaliana, UniProt Q9FH59 12-162)
T10 sequence: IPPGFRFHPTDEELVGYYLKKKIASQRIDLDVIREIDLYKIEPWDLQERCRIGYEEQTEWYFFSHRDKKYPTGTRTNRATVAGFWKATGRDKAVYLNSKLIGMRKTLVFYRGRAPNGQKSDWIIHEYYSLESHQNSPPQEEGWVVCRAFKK
Outline: as §1

GST-VND7 NAC domain = target: T11, GST-VND7 NAC domain (Arabidopsis thaliana, UniProt Q9C8W9 9-158)
T11 sequence: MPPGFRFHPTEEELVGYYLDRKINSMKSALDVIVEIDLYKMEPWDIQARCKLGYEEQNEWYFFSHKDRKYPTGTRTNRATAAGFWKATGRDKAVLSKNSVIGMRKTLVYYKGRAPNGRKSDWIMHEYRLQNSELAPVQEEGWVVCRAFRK
Outline: as §1

Row | Sequence | binding signal (GST-ANAC092(1-176)) [E-score] | binding signal (GST-NTL6(1-168)) [E-score] | binding signal (GST-ANAC019 NAC domain) [E-score] | binding signal (GST-ANAC055(1-171)) [E-score] | binding signal (GST-ATAF1 NAC domain) [E-score] | binding signal [1] [E-score] | binding signal (GST-NAP(1-166)) [E-score] | binding signal (GST-NST2(1-184)) [E-score] | binding signal (GST-NTL8 NAC domain) [E-score] | binding signal (GST-SND1(1-203)) [E-score] | binding signal (GST-VND3 NAC domain) [E-score] | binding signal (GST-VND7 NAC domain) [E-score]
1 | GGAAGCAA | 0.318 | 0.36 | 0.117 | 0.136 | 0.137 | 0.405 | 0.0755 | 0.242 | 0.269 | 0.385 | 0.118 | 0.0735
2 | CGAGGAAA | 0.0746 | 0.138 | 0.0533 | 0.139 | 0.152 | 0.131 | 0.0581 | 0.0987 | 0.442 | 0.17 | 0.155 | 0.173
3 | CTTAAGTA | 0.154 | 0.416 | 0.0907 | 0.178 | 0.207 | 0.198 | 0.0567 | 0.207 | 0.264 | 0.267 | 0.218 | 0.182
4 | TACGTAAA | 0.427 | 0.095 | 0.43 | 0.384 | 0.377 | 0.444 | 0.399 | 0.261 | 0.172 | 0.43 | 0.421 | 0.43
